Reference: PubChem BioAssay AID624114 (Johns Hopkins Ion Channel Center, 2012)
About 15 (0.4%) of roughly 4,000 compounds were called active.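 The calls were made as follows: active = calcium fluorescence ratio, averaged over duplicates, at least 3 SD of the buffer-well ratio, meaning a nonspecific response in receptor-free cells; inactive = the rest.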 The list is a sample of the results.

test: calcium response in parental HEK293 cells, primary screen, counter-screen for MrgX1 allosteric activator project, cell-based, Fluo-4 calcium flux, duplicate (AID 624114); conditions: Fluo-4 fluorescence ratio, at 10 µM;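 also: untransfected parental HEK293 lacking MrgX1 used as counterscreen for MrgX1 allosteric activators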

| Compound | outcome |
| --- | --- |
| O=C(NC1CCCCC1)C1c2ccccc2C(=O)N1Cc1ccco1 (stereo not drawn) | inactive |
| Cc1cc2oc3ccc(NCCC4CCCN4C)cc3c(=O)c2cc1C (stereo not drawn) | inactive |
| COCCCNC(=O)C1CCN(c2ccc(N3CCOCC3)nn2)CC1 | inactive |
| Cc1cc(Br)ccc1NC(=O)c1cnc(N2CCN(c3ccccn3)CC2)c2ccccc12 | inactive |
| Cc1ccc(S(=O)(=O)N(C)c2nc3ccccc3n3c(C(C)C)nnc23)cc1 | inactive |
| CC1CCN(S(=O)(=O)c2nnc(NC(=O)COc3ccccc3F)s2)CC1 | inactive |
| Cc1ccc(-c2nn(C(C)(C)C)c3ncnc(N)c23)cc1 | inactive |
| CCC1CCCCN1CCNC(=O)c1[nH]c(C)c(C(C)=O)c1C (stereo not drawn) | inactive |
| O=C(CSc1ncccn1)NC(=O)NCc1ccccc1 | inactive |
| CC1CCCCN1S(=O)(=O)c1ccc(C(=O)Nc2nnc(-c3cccs3)o2)cc1 (stereo not drawn) | inactive |
| O=C(Nc1nc2c(F)cc(F)cc2s1)C1COc2ccccc2O1 (stereo not drawn) | inactive |
| O=C1C(=O)N(CC2COc3ccccc3O2)c2ccccc21 (stereo not drawn) | inactive |
| COc1cccc(CNC(=O)C2CCN(S(=O)(=O)c3cccc4cccnc34)CC2)c1 | inactive |
| COc1ccc(C(=O)NC(=S)NNC(=O)CCc2ccccc2)cc1 | inactive |
| CCOC(=O)C1=C(O)/C(=C/c2cc(C)n(-c3ccccc3)c2C)N=C1C | inactive |
| Cc1ccc2nc(Nc3ccccc3)cc(C)c2c1 | inactive |
| Cc1ccc(Cc2cnc(N)s2)o1 | inactive |
| O=C(CSc1nncn1-c1cccnc1)N1CCOCC1 | inactive |
| COc1ccc(OC)c(C(=O)c2ccc(Cl)cc2)c1 | inactive |
| CCCc1cc(=S)n2c([nH]c3ccccc32)c1C#N | inactive |
| Nc1cc(OC(=O)c2ccccc2Br)nn1S(=O)(=O)c1ccccc1 | inactive |
| CC(C)(C)n1c(=O)[nH]c2c(c1=O)CCC2 | inactive |

| Compound | outcome |
| --- | --- |
| CCOC1CCCCC1NS(=O)(=O)c1ccc(Cl)cc1 (stereo not drawn) | inactive |
| C=CCOc1cccc(C2C(C(=O)c3ccc(C)o3)=C(O)C(=O)N2c2nnc(C)s2)c1 (stereo not drawn) | inactive |
| Cc1cccc(-n2c(Cc3cc(=O)[nH]c(=O)[nH]3)nnc2SC(C)C)c1 | inactive |
| O=C1CCCc2c1nc(-c1cccc(Cl)c1)n2O | inactive |
| Cc1nc(N2CCN(c3ccccn3)CC2)c2c(C)c(C(=O)Nc3ccc(F)c(Cl)c3)sc2n1 | inactive |
| Cc1cc(C)n(CCNC(=O)CC2C(=O)NCCN2Cc2ccc(C)o2)n1 (stereo not drawn) | inactive |
| COc1ccc(S(=O)(=O)N2CCN(C(=O)NC3CCCCC3)CC2)cc1 | inactive |
| CCCCC(=O)Nc1ccc2c(c1)C(=O)NC2=O | inactive |
| Cc1nn(-c2ccccc2)c(C)c1NC(=O)COc1ccc(Cl)cc1Cl | inactive |
| Cc1ccc(-n2[nH]c(C)c(/C=N/N3C(=O)c4cccc5cccc(c45)C3=O)c2=O)cc1 | inactive |
| COC(=O)Cc1cc(=O)n(-c2nc3ccccc3s2)[nH]1 | inactive |
| O=C1C(Cc2ccc(O)cc2)NC(=S)N1Cc1ccccc1 (stereo not drawn) | inactive |
| Clc1ccc(C=NC23CN4CN(CN(C4)C2)C3)cc1 | inactive |
| CC(C)CC(=O)NC(=S)NNC(=O)c1cccc([N+](=O)[O-])c1 | inactive |
| Cc1[nH][nH]c(=O)c1C(c1ccc(-c2ccc(Cl)cc2)o1)c1c(C)[nH][nH]c1=O | inactive |
| O=C(Oc1ccc(C(=S)N2CCOCC2)cc1)c1ccc(F)cc1 | inactive |
| COC(=O)c1ccc(C2C3=C(Nc4nnnn42)c2ccccc2OC3)cc1 (stereo not drawn) | inactive |
| Clc1ccc(-c2nc3ccccn3c2CN2CCSCC2)cc1 | inactive |
| CCOCc1nnc(NC(=O)CCC2CCCCC2)s1 | inactive |
| Cc1ccc2nc(-c3ccc(NC(=O)CN(C)S(=O)(=O)c4ccccc4)cc3)sc2c1 | inactive |
| Cc1ccc(N/C(N)=N/c2nc(C(F)(F)F)cc(C(F)(F)F)n2)cc1 | inactive |
| Cc1cccc(NC(=O)C(C)N2C(=O)C3C4CC(C(Br)C4Br)C3C2=O)c1 (stereo not drawn) | inactive |

| Compound | outcome |
| --- | --- |
| O=c1cc(CSc2ccccn2)nc(N2CCN(c3ccccc3)CC2)[nH]1 | inactive |
| CCN(c1cccc(C)c1)S(=O)(=O)c1ccc(-c2coc(C)n2)cc1 | inactive |
| CC(C)CC(=O)N/C(N)=N/c1nc2ccccc2s1 | inactive |
| Cc1nn(-c2ccccc2)c2c1C(c1ccc(F)cc1)C(C#N)=C(N)O2 (stereo not drawn) | inactive |
| CCOc1ccc(C(=O)NC2CCN(S(=O)(=O)CC)CC2)cc1 | inactive |
| CCOC(=O)CNC(=O)CSc1nc2cccnc2n1CC | inactive |
| Cc1nc(C)c(-c2csc(NCCc3ccccc3)n2)s1 | inactive |
| C(=N\n1cnnc1)/c1cccnc1 | inactive |
| Cc1cccc(NC(=O)COc2ccccc2C)n1 | inactive |
| O=C(Nc1ccc(Br)cc1F)C1CC(=O)N(C2CCCCC2)C1 (stereo not drawn) | inactive |
| COc1ccc(Cc2nc(-c3ccccn3)no2)cc1OC | inactive |
| COC(=O)c1ccc(COC(=O)C2CCN(S(=O)(=O)c3c(Cl)cccc3Cl)CC2)o1 | inactive |
| COCC(C)NC(=O)c1ccc(Cl)c(Cl)c1 (stereo not drawn) | inactive |
| CCOc1ccc(C2=CC(c3ccccc3)n3ncnc3N2)cc1 (stereo not drawn) | inactive |
| CCOC(=O)Cc1csc(SCc2cc(=O)oc3cc(O)ccc23)n1 | inactive |
| O=C(Nc1ccc(Cl)cc1)Nc1ccc(Oc2cccnc2)nc1 | inactive |
| O=C(COc1ccc(Cl)cc1)NC(=S)Nc1ccccc1N1CCOCC1 | inactive |
| N#CC1=C(N)Oc2c(sc3ccccc23)C1c1ccco1 (stereo not drawn) | inactive |
| O=C(CN1CCN(c2ccccn2)CC1)NC1CCCCC1 | inactive |
| COc1ccc(S(=O)(=O)N2CCOCC2)c(C)c1C | inactive |
| Cc1cc2ncn(CCCCOc3ccccc3)c2cc1C | inactive |
| CCN(CC)c1ccc2oc(=O)c(C)nc2c1 | inactive |

| Compound | outcome |
| --- | --- |
| CN1C(CC(=O)Nc2ccc(Br)cc2)c2ccccc2CC1(C)C (stereo not drawn) | inactive |
| COc1ccc(C(=O)NC(=S)NC2CCCCC2)cc1 | inactive |
| O=C(Nc1ccccc1Cl)N1CCN(c2ccc3nncn3n2)CC1 | inactive |
| COC(=O)c1c(NC(=O)c2c(Cl)cnn2C)sc(C)c1C | inactive |
| CCOC(=O)c1[nH]c2ccc(C)cc2c1N=C(C)N(C)C | inactive |
| Cc1cccc(Cn2cnc3c(N)c(C)c(C)cc32)c1 | inactive |
| Cc1ccc(OC(=O)c2cc3ccccc3o2)cc1 | inactive |
| CCOC(=O)c1cn(Cc2cccc(C)c2)nn1 | inactive |
| C=CCNC(=O)c1csc(-c2ccccc2)n1 | inactive |
| O=C(c1cccs1)C1C(c2ccc(Br)cc2)NC(=S)NC1(O)C(F)(F)F (stereo not drawn) | inactive |
| CC(=O)Nc1ccc(OC(=O)COc2ccc(Br)cc2)cc1 | inactive |
| O=C(c1ccc(O)cc1)c1ccc(C(=O)O)c(C(=O)O)c1 | inactive |
| O=C1Cc2ccccc2Sc2ccc(Cl)cc21 | inactive |
| CC(Oc1ccc(F)cc1)C(=O)Nc1ccccc1C(=O)NC1CC1 (stereo not drawn) | inactive |
| O=C(c1ccc(OC2CCN(C(=O)c3cccnc3)CC2)cc1)N1CCCCCC1 | inactive |
| O=C(COC(=O)c1ccc(NS(=O)(=O)c2cccs2)cc1O)Nc1ccc(F)cc1 | inactive |
| COc1cc(C(F)(F)F)nc2c(Br)c(C(C)(C)C)nn12 | inactive |
| Cc1cc(Nc2cc(N3CCN(C)CC3)nc(Sc3ccc(NC(=O)C4CC4)cc3)n2)n[nH]1 | inactive |
| CC(=O)N1c2ccc(S(=O)(=O)N3CCCC(C(=O)Nc4cccc(Cl)c4)C3)cc2CC1C (stereo not drawn) | inactive |
| CCCCOC(=O)CNc1nnc(SCC(=O)OCC)[nH]c1=O | inactive |
| COc1ccc(OC)c(Nc2nc3ccccc3n3cnnc23)c1 | inactive |
| Fc1cccc(Cl)c1COc1ccc(-c2nnco2)cc1 | inactive |
